Data on 97 molecules can be found in PubChem BioAssay AID434973 (Sanford-Burnham Center for Chemical Genomics, 2010).

In general, inhibition refers to the change of the read-out against control, counted positive when it falls.

Screen size: about 330,000 compounds; about 4,900 (1.5%) were called active. Only a selection was taken, and actives are over-represented in it overall. Unmarked numbers belong to inactive results.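 Rule for the calls: active = inhibition above about 50% at the single test dose (limit read from the data); inactive = the rest.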

In this experiment the target is Sentrin-specific protease 7 (Homo sapiens) (UniProt Q9BQF6). The experiment is described as follows: SENP7 protease inhibitors, primary screen, biochemical, luminescence, uHTS (AID 434973).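 Note: plate controls were DMSO with enzyme for no effect and no enzyme buffer wells for full effect.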 Conditions: recombinant SENP7, Z-RLRGG-aminoluciferin luminescence, 40 min; at 5 µM; hits give high values.
Take `N#C/C=C/N1CCN(Cc2ccc3c(c2)OCO3)CC1`: the inhibition was -6.74%.

Consider `Cc1nc(-c2ccc(F)cc2)c(CC(=O)N(C)CC(=O)Nc2c(C)cccc2C)s1`, for which the inhibition was -11.8%.

Turning to `CCOc1ccc(C(=O)NCC(=O)N2CCCCCCC2)cc1OCC`, the inhibition was 6.97%.

For the molecule `COc1cc(N=Cc2c(O)c3ccccc3oc2=O)c(OC)cc1Cl`, the inhibition was -0.159%.

Regarding `FC(F)(F)c1ccnc(Oc2ccc(C3=NCCS3)cc2)c1`, the inhibition was 67.2% (active).

Take `N/C(=N\OC(=O)c1ccc([N+](=O)[O-])cc1)c1ccccn1`: the inhibition is 94.8% (active).

For the molecule `CC(=O)Oc1ccc2c(c1)C(=O)c1ccccc1C2=O`, the inhibition is 12.2%.

As for `Cc1ccnc(NC(=O)CNC(=O)c2ccccc2)c1`, the inhibition was -1.59%.

As to `Cc1cc(N2CCOCC2)nc(-c2ccc(Br)cc2)n1`, the inhibition is -7.07%.

`CCSc1nnc(NC(=O)c2ccc(C)cc2)s1`: the inhibition is 52.7% (active).

On to `NCCCC[C@@H]1NC(=O)[C@H](CCC(=O)O)NC(=O)c2cc([N+](=O)[O-])cc(I)c2NCC[C@@H](C(N)=O)NC1=O`, for which the inhibition is 0.545%.

As to `CCCCCCSc1ccc(-c2nc3ccc(Cl)cn3c2NCc2ccccc2)cc1`, the inhibition is -2.53%.

As to `CC(=O)Nc1ccc(CN2CCC(Oc3ccc(C(=O)N4CCCC4)cc3)CC2)cc1`, the inhibition is 0.753%.

Take `Cc1cc(C(=O)Cn2cnc3cc([N+](=O)[O-])ccc3c2=O)c(C)n1CC1CCCO1` (configuration not stated): the inhibition is 1.73%.

`Cc1cccc(-c2noc(CCC(=O)NC3CCCC3)n2)c1`: the inhibition was -8.85%.

On to `COc1ccc(C(=O)Nc2ccc3nc(N4CCCCC4)cc(C)c3c2)cc1OC`, for which the inhibition is -1.83%.

Regarding `O=C(Nc1cc2ccccc2oc1=O)C1CCCCC1`, the inhibition was 0.223%.

In the case of `COc1cccc(C(=O)Nc2nc3ccc(S(C)(=O)=O)cc3s2)c1`, the inhibition is 91.1% (active).

Regarding `COC(=O)c1ccc(NC(=O)Nc2ccc(C)cc2)cc1`, the inhibition was -0.387%.

Regarding `O=C(Nc1ccc(S(=O)(=O)N2CCCCC2)cc1)C1CCN(C(=O)c2ccc(F)cc2)CC1`, the inhibition was -13.9%.

As to `COC(=O)c1ccc(NCC(=O)c2ccccc2)cc1`, the inhibition was 86.1% (active).

With `CCOc1ccc(-n2c(SCC(N)=O)nnc2-c2ccco2)cc1`, the inhibition is 6.82%.

As to `O=C(Nc1cccnc1Cl)c1cc(-c2cccc(Cl)c2)on1`, the inhibition was -0.404%.

For the molecule `Cc1cc(N=Nc2ccc3ccccc3c2)ccc1O`, the inhibition is 97.5% (active).

`Cc1cc(C)nc(NC(=O)c2cccc([N+](=O)[O-])c2)c1`: the inhibition is 2.66%.

With `O=C1Nc2cc(C(=O)N3CCN(c4ccc(F)cc4)CC3)ccc2NC1CSCc1cccc(F)c1` (configuration not stated), the inhibition is 8.91%.

For the molecule `COc1ccc(NC(=O)NCc2ccc3c(c2)OCO3)c(OC)c1`, the inhibition is 6.56%.

Take `O=C(Nc1cccc2ccccc12)c1onc2c1CCCC2`: the inhibition is 64.8% (active).

Take `COc1ccc(C2=NS(=O)(=O)N(C)C(C(=O)N3CCCCC3)=C2)cc1`: the inhibition is -5.66%.

Regarding `CCOC(=O)N1CCC(NC(=O)CN2C(=O)COc3ccc(C(C)(C)C)cc32)CC1`, the inhibition was -10.5%.

For the molecule `Cc1noc(C)c1C(=O)NC(C)c1ccc2c(c1)OCO2` (configuration not stated), the inhibition is 1.47%.

Turning to `CCCn1c(=O)c2c(C(F)(F)F)cc(-c3cccs3)nc2n(CCC)c1=O`, the inhibition was 3.7%.

Consider `CCOC(=O)NNc1cc(C(F)(F)F)ccn1`, for which the inhibition was 13.9%.

Regarding `COCCn1c(SC(C)C(=O)NC2CC2)nnc1-c1cccc(C)c1` (configuration not stated), the inhibition is 1.39%.

As to `Cc1cccc(NC(=O)Nc2ccc3c(c2)OCO3)n1`, the inhibition is 17%.

For the molecule `Cc1nc(N2CCCCC2)sc1C=O`, the inhibition was 11.3%.

Regarding `O=C(Nc1ccc(NC(=O)c2ccco2)c(Cl)c1)c1cccc([N+](=O)[O-])c1`, the inhibition was 52.1% (active).

Regarding `CCCCn1c(N)c(N(CCC(C)C)C(=O)CC2OC(=O)c3ccccc32)c(=O)[nH]c1=O` (configuration not stated), the inhibition was 0.323%.

Take `COc1ccc(/C=C/c2noc(-c3ccccc3OC(C)=O)n2)cc1`: the inhibition is 87.9% (active).

For `Cc1cnc(C(=O)N2CCCC(N3CCN(c4ccccc4F)CC3)C2)cn1` (configuration not stated), the inhibition was -6.9%.

For the molecule `CCN(CC)c1ccc(/C=N/NC(=O)CNC(=O)c2cccs2)cc1`, the inhibition was 2.87%.

`COc1ccc(C2c3c(C)nn(-c4ccccc4)c3NC(=O)N2c2ccccc2)cc1` (configuration not stated): the inhibition was 3.05%.

Take `Fc1ccccc1/C=N/Nc1cc(N2CCCCC2)ncn1`: the inhibition is 69.8% (active).

On to `Cc1cccc(Nc2nc(-c3ccccc3)cs2)n1`, for which the inhibition is 92.9% (active).

For the molecule `COc1ccc(N(C(=O)c2snc(C(N)=O)c2N)C(C(=O)NC2CCCC2)c2ccco2)cc1OC` (configuration not stated), the inhibition was -9.37%.

For `O=C(COC(=O)C12CC3CC(CC(O)(C3)C1)C2)NC12CC3CC(CC(C3)C1)C2`, the inhibition was -5.6%.

In the case of `Cc1cccc(NC(=O)c2cc(N3C(=O)CCC3=O)ccc2Cl)n1`, the inhibition was 6.63%.

`Cc1ccc(CSc2ccc(S(=O)(=O)N3CCCCC3)cn2)cc1`: the inhibition was 14.9%.

For the molecule `CCOC(=O)c1c(N)sc2c1CCCC2=O`, the inhibition was -8.61%.

`CCNC(=S)N1CCN(CCN=CC2=C(O)CC(C)(C)CC2=O)CC1`: the inhibition is -0.44%.

Consider `O=C(CNCCC1=CCCCC1)Nc1ccccc1N1CCCCCC1`, for which the inhibition was -5.33%.

For the molecule `Cc1noc(C)c1S(=O)(=O)N(C)C[C@H]1Oc2ccc(NC(=O)C3CC3)cc2C(=O)N([C@H](C)CO)C[C@@H]1C`, the inhibition was -0.149%.

Take `COc1cc(SC)ccc1C(=O)Nc1cc(C)ccn1`: the inhibition was 60.6% (active).

As for `Cc1ccc(Nc2nc(Cl)c(C=O)s2)cc1`, the inhibition is 52.6% (active).

Turning to `COc1ccc(/C=N/OCC(=O)N(Cc2ccccc2)c2ccccc2C(=O)O)cc1`, the inhibition was 6.96%.

Take `CN(C)c1ccc(-c2nnc(-c3cccnc3)o2)cc1`: the inhibition is 8.14%.

On to `COc1cc(C(=O)NCC2(c3ccccc3)CCCC2)ccc1OC(C)C`, for which the inhibition is 11.3%.

Consider `O=C(CC(NCCN1CCOCC1)C(=O)O)Nc1cccc(Cl)c1` (configuration not stated), for which the inhibition was 2.14%.

Take `CCNC(=O)CC1C(=O)N(c2ccc(F)cc2)C(=O)N1CCc1sccc1C` (configuration not stated): the inhibition is 7.13%.

In the case of `Cc1ccccc1Nc1nc(-c2cccnc2)cs1`, the inhibition is 54.3% (active).

With `CCN1C[C@@H]2[C@@H]3C(=O)N(Cc4ccccc4)C(=O)[C@@H]3[C@](Cc3ccccc3)(C(=O)OC)N2C1=NC1CCCCC1`, the inhibition is 8.17%.

Consider `COc1cccc(C(=O)c2cc3ccc(O)cc3oc2=O)c1`, for which the inhibition was 100% (active).

In the case of `COC(=O)c1sccc1NS(=O)(=O)c1ccc(F)cc1F`, the inhibition is 6.45%.

Turning to `CCCS(=O)(=O)N1CCCC(C(=O)NCCN2CCCCC2C)C1` (configuration not stated), the inhibition was 4.11%.

In the case of `C=CCOc1ccc(/C=C2\SC(=S)N(CCC(=O)O)C2=O)cc1`, the inhibition is 98.9% (active).

With `O=C(NCc1cccnc1)c1cccnc1Sc1ccc(Cl)cc1`, the inhibition was 2.66%.

Turning to `Clc1ccccc1SCc1nc2ccccc2[nH]1`, the inhibition is 35.5%.

Turning to `O=C(NCCc1cccc(F)c1)C1CCCN(c2nc3ccccc3s2)C1` (configuration not stated), the inhibition is 7.46%.

Regarding `COc1cccc(Nc2nc(N)c([N+](=O)[O-])c(NCc3ccco3)n2)c1`, the inhibition was 3.33%.

Take `CCOC(=O)c1cccnc1NC(=O)c1ccncc1`: the inhibition was -6.19%.

Regarding `CCN(CC)S(=O)(=O)c1ccc(OC(C)C)c(N)c1`, the inhibition was 2.51%.

As to `COc1ccc(C(=O)Nc2cccc(S(C)(=O)=O)c2)cc1`, the inhibition is 0.473%.

In the case of `CC(=O)Nc1cccc(C(=O)OCC(=O)c2ccc3c(c2)OCO3)c1`, the inhibition is 81.4% (active).

Take `O=C(COC(=O)c1ccccn1)NNC(=O)c1ccc([N+](=O)[O-])cc1`: the inhibition was 4.18%.

Turning to `CCC(C)Cn1c(O)cc2nn(-c3nc4ccccc4s3)c(=O)c-2c1C` (configuration not stated), the inhibition was 8.83%.

As to `O=C(CC(O)(C(F)(F)F)C(F)(F)F)Nc1ccc(Cl)c(Cl)c1`, the inhibition is 2.83%.

In the case of `COCCN(CCOC)c1nc(N)c2c(N)nc3c(c2c1C#N)CC(=O)N3Cc1ccc(Cl)cc1`, the inhibition is 58.9% (active).

In the case of `O=C(N/N=C/c1ccc(Cl)c(Cl)c1)c1ccc2nc[nH]c2c1`, the inhibition is -0.0621%.

On to `CC(=O)Nc1cccc(-c2nc3ccccc3s2)c1C`, for which the inhibition was -8.72%.

`Cc1cc(NC(=O)C(C)N2C(=O)c3ccccc3S2(=O)=O)no1` (configuration not stated): the inhibition is 3.21%.

Turning to `O=C(Nc1cccc(NC(=O)c2cccc(F)c2)c1)c1ccccc1`, the inhibition was -10.7%.

In the case of `Nc1nc(SCc2cccc(Br)c2)n[nH]1`, the inhibition is 0.492%.

As to `O=C(O)CCCN1C(=O)c2ccccc2Sc2ncccc21`, the inhibition was -1.32%.

`Cc1c(C(=O)Nc2ccccn2)oc2ccc(Br)cc12`: the inhibition was 65.6% (active).

Take `COC(=O)c1ccc(-n2cnc3ccccc32)nc1`: the inhibition was -0.937%.

For the molecule `Cc1nc2ccccc2c(-c2ccccc2)c1C(=O)c1ccccc1`, the inhibition is -0.427%.

Turning to `COc1cc(NC(=O)c2cccs2)ccc1NC(=O)c1ccccc1Cl`, the inhibition was -1.86%.

As to `CCN(CC)S(=O)(=O)c1ccc(-c2cn3ccc(C)cc3n2)cc1`, the inhibition was 10.3%.

For the molecule `O=C(Nc1ccccc1)c1ccc2nsnc2c1`, the inhibition was 35.8%.

Regarding `Cc1ccc(/C=N/NC(=O)C(NC(=O)c2ccccc2)c2n[nH]c(=O)c3ccccc23)cc1` (configuration not stated), the inhibition is 0.556%.

For the molecule `O=C(OCc1ccc(Br)cc1)c1cccc(-c2nnc(-c3ccccc3)o2)c1`, the inhibition is 23.5%.

Take `O=C(Nc1nnc(C2CC2)s1)c1ccccn1`: the inhibition is 57.4% (active).

Turning to `COc1ccc(NC(=O)NN2CCN(C)CC2)c(OC)c1`, the inhibition is 0.214%.

For `COc1ccc(-c2[nH]nc(-c3ccccc3)c2-c2nc3ccccc3[nH]2)cc1`, the inhibition was 1.53%.

For the molecule `Cn1cccc1C(=O)OCC(=O)c1ccc(Br)s1`, the inhibition was 82.4% (active).

Turning to `O=C(Cn1ccc([N+](=O)[O-])n1)NCc1cccs1`, the inhibition is 71.3% (active).

For `O=c1[nH]c(CN2CCOCC2)nc2cc(Cl)ccc12`, the inhibition was 10.2%.
